A selection: hits, their analogues and other compounds. The true share with any hit is near 4.3%.
FAS TE block = blocks the thioesterase domain of human fatty acid synthase. P49327. recombinant FAS-TE, OMFH fluorogenic substrate, fluorescence endpoint. inhibition, % at 15 µM. hit rate 0.67% among 360,000. AID 602261;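 active means compounds whose normalised, plate-corrected inhibition of enzyme fluorescence in the single-dose primary screen is 50% or more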
NadD block = blocks S. aureus nicotinate mononucleotide adenylyltransferase | hit rate 0.78% among 360,000 | inhibition, % at 20 µM | purified NadD enzyme, colorimetric absorbance read-out | AID 602399; in the data active means inhibition above about 26%
rCAG RNA binder = binds r(CAG) RNA repeats. r(CAG) RNA repeat, TO-PRO-1 dye displacement fluorescence. inhibition, % at 3 µM. hit rate 1.3% among 370,000;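 active means inhibition above the plate cutoff, the mean of all test compounds on that plate plus 3 SD, cut at about 35% in these data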;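 further: higher means more dye released from RNA so lower well fluorescence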
GRIN3A LBD mod = modulates the human NR3A ligand-binding domain; NR3A LBD differential scanning fluorimetry, Tm shift; 0% = protein alone, 100% = glycine-bound protein; Tm shift relative to glycine control, % at 25 µM; hit rate 2.5% among 340,000; AID 1259313;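 active means melting temperature shift of at least 10% of the positive control shift, at one fixed dose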
A number is an active result; – = inactive; · = no result given.

SMILES	FAS TE block	NadD block	rCAG RNA binder	GRIN3A LBD mod
Cc1cc(NS(=O)(=O)c2ccc(NC(=O)Cc3cccs3)cc2)no1	–	–	·	–
O=C(COC(=O)CNC(=O)c1ccccc1)Nc1ccc(F)c([N+](=O)[O-])c1	–	–	–	13
COc1ccc(C(=O)Nc2nc3ccccc3s2)cc1	–	–	–	25.6
C#CCNC(=O)C[C@H]1C(=O)N(CC=C)C2=CCCC[C@@]21C(=O)OCC	·	·	–	·
Cc1cc(C(N)=O)c2cc(Br)ccc2n1	–	–	–	13
Oc1ccc(N=Nc2n[nH]c(-c3ccccc3)n2)cc1	–	–	–	10.2
COC(=O)c1cc2c(c3c4cc(C)ccc4n(S(=O)(=O)c4cccc(C)c4)c13)C(=O)N(Cc1ccccc1OC)C2	·	·	–	·
O=C(Nc1cccc(Br)c1)OC1CC2CC1[C@H]1CCCCN1[C@H]2Cc1ccccc1 (some centres undefined)	·	·	–	·
COC(=O)c1sc(NC(=O)/C=C/c2ccccc2Cl)nc1C	–	–	–	19
O=C(CCc1ccccc1)NC(NC(=S)Nc1cccc(Cl)c1)C(Cl)(Cl)Cl (centres undefined)	–	–	–	38
C#CCN(Cc1ccco1)C(=O)c1nnc2c3ccccc3n(S(=O)(=O)c3ccccc3)c2n1	·	·	–	·
CC1(C(=O)NS(=O)(=O)Cc2cccc(Cl)c2)CCN1C(=O)C1(c2ccc(Cl)cc2)CCC1 (centres undefined)	–	–	–	·
Cc1[nH]n(C(N)=S)c(=O)c1N=Nc1cccc(Cl)c1	–	–	–	–
CNC(=O)c1ccc(NC(=O)C2CCN(c3ncnc4sc(C)c(C)c34)CC2)cc1	–	–	–	–
O=C(Nc1ccccc1)c1nc[nH]c1C(=O)NCCCNC(=O)c1[nH]cnc1C(=O)Nc1ccccc1	–	–	–	–
O=C(/C=C/c1ccc(Br)cc1)c1ccco1	–	–	–	–
CC1CCN(C(=O)c2ccc(NS(=O)(=O)c3cccc4cccnc34)cc2)CC1	–	–	–	–
COC(=O)[C@]12CCCCC=C1N(Cc1ccc(OC)cc1)C(=O)[C@@H]2CC(=O)N1CCC(c2ccccc2)CC1	·	·	–	·
O=C1Nc2ccccc2N=C(c2ccccc2)c2ccccc21	–	–	–	–
CCOC(=O)C(=O)/C(=C\N(C)C)c1onc(-c2c(Cl)cccc2Cl)c1C(=O)OC	–	–	–	11
COC(=O)[C@]12C[C@H](CC(=O)NCCc3ccccc3OC)C(=O)N(Cc3cccc4ccccc34)C1=C[C@H](COCc1ccccc1)O[C@@H]2C	·	·	–	·
CCCCNC(=O)C1CCCN1C(=O)Nc1ccc2c(c1)OCO2 (centres undefined)	·	·	–	·
CCCCC1=C(C(=O)OCC)C(C(=O)OCC)Oc2ccccc21 (centres undefined)	–	–	–	18
CC(C)(O)C#Cc1ccc(CNC[C@H]2O[C@@H](n3cnc(C(N)=O)n3)[C@H](O)[C@@H]2O)s1	–	–	–	11
CCOC(=O)c1c(N)sc2c1CCC1C(=O)N(C3CCCCC3)C(=O)C21 (centres undefined)	–	–	–	13
SMILES	FAS TE block	NadD block	rCAG RNA binder	GRIN3A LBD mod
CCOC(=O)c1cccc(P(C)(C)=O)c1	–	–	–	22
COc1cccc(NC(=O)CN2C(=O)CSc3ccc(S(=O)(=O)N4CCOCC4)cc32)c1	–	–	–	–
O=C(NC(NC(=S)Nc1ccccc1O)C(Cl)(Cl)Cl)c1ccco1 (centres undefined)	–	–	–	–
Cc1nnc(NC(=O)c2ccc(F)c(S(=O)(=O)N3CCCCC3)c2)s1	–	–	–	16
O=C(CN1CCCCC1)Nc1ccc(S(=O)(=O)N2CCCCCC2)cc1	–	–	–	11
Cc1ccc2[nH]c(-c3cccc(N)c3)cc2c1	–	–	–	30.6
O=C1CCC(C(=O)Nc2cccc(S(=O)(=O)Nc3ccccc3F)c2)=NN1	–	–	–	12.6
COc1cccc(NC(=O)/C=C/c2ccccc2[N+](=O)[O-])c1	–	–	–	27
CCOc1ccc2nc(NC(=S)N(C)C)sc2c1	–	–	–	30
Brc1ccc(/C=N/Nc2nc3ccccc3o2)cc1	–	–	–	28.4
C=C1[C@@H](C)CN[C@@H]1CCO	·	·	–	·
COC(=O)c1ccc(Cn2ccc3ccc(-c4ccc5ccn(C(=O)c6ccc(C)cc6)c5c4)cc32)cc1	·	·	–	·
CC1CCCC(NC(=O)COC(=O)c2ccccc2Sc2ccccc2C#N)C1C (centres undefined)	–	–	–	16
CCOC(=O)[C@]12CCCCC/C=C\1N(CCc1ccc(Cl)cc1)C(=O)[C@H]2CC(=O)NCC1CCCCC1	·	·	–	·
O=C(CSc1cn[nH]n1)Nc1ccc(Cl)cc1Cl	–	–	–	–
C=CCc1cccc(/C=N/NC(=O)c2ccc3nc[nH]c3c2)c1O	–	–	–	11
Cc1csc(N(C(=O)c2cccc(S(=O)(=O)N(C)C)c2)c2ccccc2)n1	–	–	–	12.2
COc1ccc(NC(=O)Nc2ccccc2F)cc1Cl	–	–	–	20.3
O=C(/C=C/c1ccccc1)N1CCN(c2ccc([N+](=O)[O-])c(N3CCOCC3)c2)CC1	–	–	–	20
Cc1ccc2cc(C(c3nnnn3C(C)(C)C)N3CCCCCC3)c(=O)[nH]c2c1 (centres undefined)	–	–	·	11
CCNS(=O)(=O)c1ccc(NC(=O)Nc2cc(C)ccc2OC)cc1	–	–	–	19.6
CN(CCc1ccccc1)C(=O)c1cc2ccccn2n1	·	·	–	·
COC(=O)c1ccc(NC(=O)Nc2ccc3c(c2)nc(C)n3C)cc1	–	–	–	25.0
OCC(CCc1c[nH]c2ccccc12)c1c[nH]c2ccccc12 (centres undefined)	·	·	–	·
Fc1ccccc1Nc1nc2ccccc2o1	–	–	–	33.9
SMILES	FAS TE block	NadD block	rCAG RNA binder	GRIN3A LBD mod
CC1(C)CC(=O)C=C(Nc2ccccc2NC(=O)c2cc(Cl)ccc2F)C1	·	·	–	·
C[C@H](O)[C@@H]1CN2CCc3c([nH]c4c(-c5ccccc5)cccc34)[C@@H]2C[C@@H]1N(C)CC1CCCCC1	·	·	–	·
COc1ccc(C2(c3ccc(OC)cc3)NC(=O)N(CC(=O)NCC(C)c3ccccc3)C2=O)cc1 (centres undefined)	–	–	–	25.4
COC(=O)[C@]12C[C@H](CC(=O)NCc3cccc(C(F)(F)F)c3)C(=O)N(Cc3ccco3)C1=C[C@H](C(C)C)O[C@@H]2C1CC1	·	·	–	·
O=c1c2[nH]c3ccc(Br)cc3c2ncn1CCCn1ccnc1	–	–	–	16
O=C(N/N=C/c1c[nH]c2ccccc12)c1cc(-c2ccc3ccccc3c2)n[nH]1	–	–	–	41
CCOC(=O)C1=NOC(C(=O)Nc2cc(C)cc(C)c2)(C(=O)C2CC2)C1 (centres undefined)	·	·	–	·
O=C(Cc1ccc(Cl)cc1)Nc1cccc(S(=O)(=O)Nc2ccccc2F)c1	–	–	–	–
CCCNC(=O)C1CCN(S(=O)(=O)c2cccs2)CC1	–	–	–	–
COc1ccc(OCC(=O)N/N=C(\C)c2ccc(OC)cc2)cc1	–	–	–	–
CCCC[C@@]1(C2CCCC2)Cc2cc(OCC(=O)O)c(Cl)c(Cl)c2C1=O	–	–	47	–
COc1ccccc1[C@@H]1C(c2cccc(Cl)c2)=NN(c2ccc(Br)cc2)[C@H]1C(=O)N1CCOC1=O	–	–	–	–
Cc1ccc2nc(N(CCN(C)C)C(=O)c3ccc4ccccc4c3)sc2c1	–	–	·	11.9
O=[N+]([O-])c1cc(C(F)(F)F)ccc1NCCc1c[nH]c2ccc(O)cc12	–	–	–	29
O=[N+]([O-])c1ccc(O)c(/C=N/n2cnc3ccccc32)c1	–	–	–	–
O=C(c1ccc(Sc2ccccc2)c([N+](=O)[O-])c1)N1CCOCC1	–	–	–	16
